IL2 activator: qHTS of IL-2 Activators. IL-2 activation reporter assay, cell-based qHTS; stimulated with anti-CD3/CD4/CD28 beads; in transgenic mouse T cells. activation, % (series mostly up to about 46 µM). hit rate 0.065% among 360,000. AID 652025, 2013; in the data active = activation above about 50%; inconclusive = mostly about 30% to 49%
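Unstimulated transgenic mouse T cells; 60-min compound exposure; bead-based TCR/CD4/CD28 stimulation; 18 h culture, 37 degrees C; dual fluorescence (EGFP, DsRed) plate cytometry.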
A-T KAP1 phos: qHTS Assay for Identifying a Potential Treatment of Ataxia-Telangiectasia; F2112 A-T fibroblasts, KAP-1 phosphorylation AlphaLISA; neocarzinostatin DNA damage 30 min before lysis; Potency, µM (top dose mostly 57.5 µM), hits mostly activators; hit rate 0.19% among 320,000; AID 485349, 2010; also: nearly all actives have a fitted effect of over 45% in size
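ATM-like activity read as KAP-1 phosphorylation via AlphaLISA donor/acceptor antibody pairs after lysis and 6 hr at 25C. Cells were ATM-null patient fibroblasts (F2112, hTERT), dosed 60 min, then exposed to the DSB inducer NCS for 30 min.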
TCR activator: Activators of T cell receptors: qHTS campaign | primary human leukocytes, anti-CD3, IL-2 HTRF, 48 h | Potency, µM (titrated, usually from 9.22 µM), most hits filed as activators | 330,000 tested, under 10 active
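48 hr co-incubation of compounds, a-CD3 beads and primary human leukocytes; IL-2 quantified homogeneously by HTRF with anti-IL-2 K and d2 conjugates.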
Integrin act MD: qHTS for Activators of Integrin-Mediated Alleviation for Muscular Dystrophy; alpha7betagal myoblasts, beta-gal FDG fluorescence, 48 h; Potency, µM (highest dose often 38.3 µM), most hits filed as activators; hit rate 0.064% among 350,000; AID 624291, 2012; also: nearly all actives have a fitted effect of over 60% in size
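Alpha7betagal+/- myoblasts (passage 13) were plated 16-24 hr, then exposed to compounds (1:260 dilution of DMSO stock) for 48 hours at 37C. After MPER lysis, β-galactosidase reporter activity was read as FDG fluorescence (ex 480/em 540) after 30 minutes.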
PKM2 act: qHTS Assay for Activators of Human Muscle isoform 2 Pyruvate Kinase. purified PKM2, Kinase-Glo ATP luminescence, activation; response scale: 0% is enzyme alone, no compound. Potency, µM (doses to about 57.5 µM), actives largely listed as activators. hit rate 0.34% among 260,000; also: nearly all actives have a fitted effect of over 55% in size
Target sequence (P14618 whole entry, looked up, canonical isoform): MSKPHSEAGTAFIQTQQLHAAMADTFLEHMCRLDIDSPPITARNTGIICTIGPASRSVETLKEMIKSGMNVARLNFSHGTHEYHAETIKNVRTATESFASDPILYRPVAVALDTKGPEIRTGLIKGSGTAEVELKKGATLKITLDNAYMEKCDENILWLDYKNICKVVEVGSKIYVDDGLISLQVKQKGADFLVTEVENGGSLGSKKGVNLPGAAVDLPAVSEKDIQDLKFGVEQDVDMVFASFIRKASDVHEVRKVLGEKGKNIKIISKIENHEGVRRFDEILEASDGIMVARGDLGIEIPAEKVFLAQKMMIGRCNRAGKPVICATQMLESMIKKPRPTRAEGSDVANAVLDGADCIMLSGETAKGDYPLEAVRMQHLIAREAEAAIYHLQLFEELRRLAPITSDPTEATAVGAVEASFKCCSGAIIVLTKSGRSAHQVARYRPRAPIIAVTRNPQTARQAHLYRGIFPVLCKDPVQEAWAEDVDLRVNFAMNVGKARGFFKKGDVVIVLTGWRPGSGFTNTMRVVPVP
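hPK-M2, >95% pure; 0.1 mM ADP / 0.5 mM PEP final; imidazole pH7.2 buffer w/ 7 mM MgCl2, 50 mM KCl; 1 h RT; Kinase-Glo lum. Intermediate enzyme activity for dual inhibitor/activator qHTS.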
Tb PFK block: qHTS Assay to Find Inhibitors of T. brucei phosphofructokinase; hit rate 0.17% among 330,000; ATP-dependent 6-phosphofructokinase (Trypanosoma brucei brucei), O15648; T. brucei PFK, ADP-Glo luminescence; Potency, µM (doses to about 57.5 µM), actives largely listed as inhibitors; also: nearly all actives have a fitted effect of over 60% in size
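In TEA buffer at pH 8.0 with 5 mM MgCl2, enzyme (1.25 nM) converted F6P (0.5 mM) and ATP (0.1 mM) for 45 min at room temperature. ADP product was read by luciferase luminescence.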
Large screens that a line does not name were inactive. Only some compounds are listed: those with a hit (about 0.69% of all), similar ones and a draw of the others. Unless noted, calls follow the shape of the dose curve; as a rule, active = well fitted curve in the direction sought with a large enough effect; inconclusive = small, poorly fitted or top-dose-only effect, or another doubt; inactive = no such curve, though single readings can be large; an effect the other way counts as inactive or inconclusive.

CCOc1ccc(NC(=O)/C(C#N)=C\c2ccc(N3CCCC3)c(C)c2)cc1	IL2 activator 174 (no result: A-T KAP1 phos, PKM2 act, Tb PFK block)
CCCC[C@@H]1C[C@H]1C(NC(=O)Cc1ccccc1)c1ccc(Cl)cc1 (some centres not stated)	none (no result: IL2 activator, A-T KAP1 phos, TCR activator, Integrin act MD, Tb PFK block)
COc1ccc2c3c(c(=O)oc2c1)C1O[C@](CCCCN2C(=O)c4ccccc4C2=O)(Cc2cc(OC)c(OC)cc21)O3	none (no result: IL2 activator, TCR activator, Integrin act MD)
Fc1ccc(/C=C\c2nccc3c2[nH]c2ccccc23)cc1	none
CCC(=O)NC(c1ccc(C)cc1)c1cc([N+](=O)[O-])c2cccnc2c1O (configuration not stated)	IL2 activator 147
O=C(NCc1ccc(F)cc1)c1cc(C2CCCCN2C(=O)CCCc2ccccc2)on1 (configuration not stated)	none (no result: A-T KAP1 phos, TCR activator, Integrin act MD, PKM2 act, Tb PFK block)
COc1cccc(-c2csc3nc[nH]c(=O)c23)c1	PKM2 act 28.2µM (no result: A-T KAP1 phos)
Cc1ccc(S(=O)(=O)CC(=O)c2ccc([N+](=O)[O-])cc2)cc1	PKM2 act 22µM
O=C(/C=C/c1c(C(=O)O)[nH]c2cc(Cl)cc(Cl)c12)Nc1ccccc1	none (no result: IL2 activator, A-T KAP1 phos, TCR activator, Integrin act MD, Tb PFK block)
COC(=O)c1c(NC(=O)CC2Nc3cc(C)c(C)cc3NC2=O)sc(C)c1C (configuration not stated)	IL2 activator 61.7
Cn1c(OCc2cccnc2)nc2c1c(=O)n(Cc1ccc(Br)cc1)c(=O)n2C	PKM2 act 20µM
O=C(COC(=O)c1cccc(Cl)c1Cl)NC1CCCC1	A-T KAP1 phos 18µM (no result: PKM2 act)
COc1ccc(S(=O)(=O)N2CCc3ccccc3C2)cc1OC	none
CCCCc1nc2c(c3c1C[C@H](C)OC3)CN(C(=O)c1ccco1)CC2	none (no result: IL2 activator, A-T KAP1 phos, TCR activator, Integrin act MD, Tb PFK block)
COc1ccc(CCNC2CC(=O)N(CCc3ccccc3)C2=O)cc1 (configuration not stated)	none
CC(C)(C)NC(=O)C(c1ccncc1)N(Cc1ccc(F)cc1)C(=O)c1ccc(-c2ccccc2)[nH]1 (configuration not stated)	PKM2 act 28µM, Tb PFK block inconclusive (no result: TCR activator)
Cc1ccc(S(=O)(=O)CC(=O)c2ccc(C)c([N+](=O)[O-])c2)cc1	none
O=c1[nH]c2ccccc2nc1/C=C(\O)c1cccs1	IL2 activator 148
COc1ccc(CCNC(=O)Cn2nnc(C(=O)Nc3ccc(Br)cc3)c2N)cc1OC	Integrin act MD 11µM (no result: PKM2 act)
Cc1cccc(N(C)S(=O)(=O)c2cc3c(cc2C)n(C)c(=O)c(=O)n3C)c1	PKM2 act 10µM
CCOc1ccc(C(=O)N2CCN(c3cccc(C)c3C)CC2)cc1	PKM2 act 14.1µM (no result: A-T KAP1 phos, Tb PFK block)
Nc1nnc(SCC(=O)c2ccc3c(c2)NC(=O)CO3)s1	PKM2 act 28.2µM
CC1(C)N=C(N)N=C(N)N1c1cccc(CN)c1	A-T KAP1 phos 28µM
Cc1cc2nc3n(c2cc1C)CC1CC(C(=O)NCC2CC2)N(C)C31 (configuration not stated)	A-T KAP1 phos 28µM
CCC1=C2CC[C@H]3C(=O)NC(=O)[C@H]3[C@H]2[C@@]2(C)C(=NCC3CC3)OC(=O)N2C1=O	none (no result: IL2 activator, A-T KAP1 phos, TCR activator, Integrin act MD, Tb PFK block)
CCN(CC)c1ccc(/C=C2\CCC(/C=N/NC(=O)c3ccc(=O)n(C)c3)=C2N2CCOCC2)cc1	IL2 activator 70.7
Cc1cccn2c(=O)c3cc(C(=O)NC4CCCCC4)c(=N)n(CCN4CCOCC4)c3nc12	A-T KAP1 phos 16µM
CCOC(=O)/C=C1\NC(C)(C)Cc2cc(OC)c(OC)cc21	none
CC1(OC(=O)c2cnc3ccccc3n2)C(=O)C=C2C=C3CCCN3C=C2C1=O (configuration not stated)	none (no result: IL2 activator, A-T KAP1 phos, TCR activator, Integrin act MD, Tb PFK block)
Nc1c(C(=O)N/N=C/c2cccnc2)oc2nc(-c3ccccc3)cc(-c3ccco3)c12	IL2 activator 318
COC(=O)c1ccc(C(NC(=O)OCc2ccccc2)/C(F)=C/[C@@H](C)C(=O)Nc2ccc(OC)cc2)cc1 (some centres not stated)	none (no result: IL2 activator, A-T KAP1 phos, TCR activator, Integrin act MD, Tb PFK block)
Cn1c(=O)n(C)c2cc(NS(=O)(=O)c3ccccc3)ccc21	none
c1ccc(NC2=Nc3cccc4cccc2c34)cc1	none
CCN(CC)c1ccc(NC2CC(=O)N(CCc3ccc(OC)cc3)C2=O)cc1 (configuration not stated)	IL2 activator 125.2
Cn1c(=O)n(C)c2cc(S(=O)(=O)Nc3cc(Cl)ccc3O)ccc21	PKM2 act 13µM
COC(=O)c1ccc(C23CC2(C(NP(=O)(c2ccccc2)c2ccccc2)c2ccccc2)C3)cc1 (configuration not stated)	none (no result: IL2 activator, A-T KAP1 phos, TCR activator, Integrin act MD, Tb PFK block)
N#C/C(=C/c1ccc(N2CCOCC2)o1)c1ccc(Br)cc1	A-T KAP1 phos inconclusive, PKM2 act 14µM
COc1ccc(C)cc1Nc1n[n+](-c2ccccc2)c(-c2cc([N+](=O)[O-])cc(OC)c2O)s1	IL2 activator 179.9
COc1ccc(C2/C=C\CN(C(=O)C3CCCCC3)CC(=O)N2Cc2ccc(F)cc2)cc1 (configuration not stated)	Tb PFK block inconclusive
O=C(N/N=C/C1=C(N2CCOCC2)C(=C\c2ccccc2)/CC1)Nc1ccccc1	none
COC(=O)C1CC1C(NC(=O)[C@@H]1CCCN1)c1ccccc1 (some centres not stated)	none (no result: IL2 activator, A-T KAP1 phos, TCR activator, Integrin act MD, Tb PFK block)
Cn1c2ccsc2c2cnn(Cc3ccc(F)cc3)c(=O)c21	none (no result: IL2 activator, TCR activator, Integrin act MD, PKM2 act)
COC(=O)C1=C(C)NC(C)=C(C(=O)OC)C1c1ccccc1OCc1c(C)no[n+]1[O-]	Integrin act MD 2.8µM
CCCCc1cc2c(cn1)=C(OC(=O)c1ccc(Cl)nc1)C(C)(OC(=O)CC)C(=O)C=2 (configuration not stated)	none (no result: IL2 activator, A-T KAP1 phos, TCR activator, Integrin act MD, Tb PFK block)
COc1cc(/C=C(/C(=O)c2cccs2)c2nc3ccccc3[nH]2)ccc1O	A-T KAP1 phos 25µM
Cc1cc2oc(=O)sc2cc1NS(=O)(=O)c1cccc2cccnc12	PKM2 act 31.6µM
COc1ccc(C2=NOC(C(=O)Nc3cc(C)on3)C2)cc1OC (configuration not stated)	PKM2 act 3.55µM
O=C(O)/C=C/c1ccc(O)c(O)c1	Tb PFK block inconclusive (no result: A-T KAP1 phos, Integrin act MD)
Fc1cccc2sc(Nc3nnc(-c4ccccc4)o3)nc12	none (no result: A-T KAP1 phos)

Compound activity deposited in PubChem by National Center for Advancing Translational Sciences (NCATS).
